Records with an inconclusive call do not appear. Calls of active or inactive are those of the source. Calls come from the whole dose curve; as a rule, active = well fitted inhibition curve with a large enough effect; inconclusive = small, poorly fitted or top-dose-only effect; inactive = flat fitted curve, though single readings scatter.
Assays:
Test in all cases: qHTS profiling for inhibitors of Plasmodium falciparum proliferation (AID 504749); note: nearly all actives have a fitted effect of over 60% in size
Settings in all cases: P. falciparum in erythrocytes, SYBR Green DNA, 72 h; series mostly up to 28.7 µM
CP237 = system: CP237
Outline: (§1)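 Each compound contacts P. falciparum-infected red blood cells for 72 h at 37 C; lysis buffer (Tris, EDTA, saponin, Triton X, SYBR Green I) is added and fluorescence measured next morning; values normalized to controls.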

CP238 = system: CP238
Outline: as §1

CP247 = system: CP247
Outline: as §1

CP250 = system: CP250
Outline: as §1

CP252 = system: CP252
Outline: as §1

CP256 = system: CP256
Outline: as §1

CP260 = system: CP260
Outline: as §1

CP262 = system: CP262
Outline: as §1

CP265 = system: CP265
Outline: as §1

CP266 = system: CP266
Outline: as §1

CP268 = system: CP268
Outline: as §1

CP269 = system: CP269
Outline: as §1

CP286 = system: CP286
Outline: as §1

CP291 = system: CP291
Outline: as §1

CP297 = system: CP297
Outline: as §1

CP305 = system: CP305
Outline: as §1

CP315 = system: CP315
Outline: as §1

CP325 = system: CP325
Outline: as §1

CP329 = system: CP329
Outline: as §1

CP335 = system: CP335
Outline: as §1

Measured: Potency
Potency is the fitted concentration of half-maximal effect.

Nc1ccc(S(=O)(=O)Nc2cnc3ccccc3n2)cc1
inactive: all assays above

CC(C)CCCC(C)N (stereo unspecified)
inactive: all assays above

c1ccc(-c2nc[nH]c2-c2ccccc2)cc1
inactive: all assays above

CC(=O)Nc1ccc(S(=O)(=O)Nc2ccc([N+](=O)[O-])cc2)cc1
inactive: all assays above

NC(=O)c1ccccc1O
inactive: all assays above

C#C[C@]1(O)CC[C@H]2[C@@H]3CCc4cc(OC)ccc4[C@H]3CC[C@@]21C
inactive: all assays above

CCOC(=O)c1ccc(N)cc1
inactive: all assays above

C[C@@H](O)[C@H]1C(=O)N2C(C(=O)O)=C(S[C@@H]3CN[C@H](CNS(N)(=O)=O)C3)[C@H](C)[C@H]12
inactive: all assays above

CC(=O)Nc1ccc(CC(=O)O)cc1
inactive: all assays above

Oc1ccccc1C=NCc1ccccc1
inactive: all assays above

Nc1nc(N)c(-c2ccccc2)s1
inactive: all assays above

CCCCC(CC)COC(=O)/C=C/c1ccc(OC)cc1 (stereo unspecified)
inactive: all assays above

O=S(=O)(O)c1ccc(O)cc1
inactive: all assays above

CC(=O)Nc1ncc([N+](=O)[O-])s1
inactive: all assays above

Nc1ccc(C(=O)NCC(=O)O)cc1
inactive: all assays above

O=C(O)P(=O)(O)O
inactive: all assays above

CCCCNC(=O)NS(=O)(=O)c1ccc(N)cc1
inactive: all assays above

CCC1Nc2cc(Cl)c(S(N)(=O)=O)cc2S(=O)(=O)N1 (stereo unspecified)
inactive: all assays above

OC1C(O)C(O)C(O)C(O)C1O (stereo unspecified)
inactive: all assays above

CCc1oc2ccccc2c1C(=O)c1cc(I)c(O)c(I)c1
inactive: all assays above

CCCCCCCC/C=C\CCCCCCCCN
inactive: all assays above

O=C(Nc1ccc([N+](=O)[O-])cc1)Nc1ccc([N+](=O)[O-])cc1
active: CP237 3980 nM | CP260 3550 nM | CP286 3160 nM | CP335 4780 nM
inactive: all other assays above

Cc1c[nH]c2ccccc12
inactive: all assays above

CCOc1cc(OCC)c(C(=O)CCC(=O)O)cc1OCC
inactive: all assays above

FC(F)(F)C(F)(F)C(F)(F)C(F)(F)C(F)(F)C(F)(F)C(F)(F)C(F)(F)Br
inactive: all assays above

O=C1C(=O)c2ccccc2C(O)=C1C1CCC(c2ccc(Cl)cc2)CC1 (stereo unspecified)
active: CP237 1.1 nM | CP238 5 nM | CP247 2.2 nM | CP250 2.8 nM | CP252 3.2 nM | CP256 1.6 nM | CP260 0.8 nM | CP265 0.6 nM | CP266 6.4 nM | CP268 5.7 nM | CP269 5.1 nM | CP286 1.1 nM | CP291 6.4 nM | CP305 5.1 nM | CP315 5.7 nM | CP325 6.4 nM | CP335 3.2 nM

CCCCCCCCCCCCCC(=O)OC(C)C
not listed: CP297
inactive: all other assays above

— PubChem BioAssay (NCATS)
